Data reported in PubChem BioAssay.
Calls of active or inactive are those of the source.

Assays:
[1] = binders of probe aFSTL3 on microarray, primary screen, stem cell growth factor project, biochemical, small-molecule microarray, fluorescence 635/667 (AID 1064); details: higher = more signal;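 also: measures binding of the biotinylated anti-FSTL3 antibody to printed compounds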
[2] = binders from COS7 lysate, DM2A8 probe, primary screen, torsin A project, cell lysate, small-molecule microarray, fluorescence 635/667 (AID 1065); details: higher = more signal, COS7 lysate expressing mutant human TOR1A
[3] = binders of probe aFGF2 on microarray, primary screen, stem cell growth factor project, biochemical, small-molecule microarray, fluorescence 635/667 (AID 1067); details: higher = more signal;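 also: measures binding of biotinylated aFGF2 protein to printed compounds on slides; z-score merges feature fluorescence and signal-to-noise across triplicate slides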
[4] = binders of probe aFGF10 on microarray, primary screen, stem cell growth factor project, biochemical, small-molecule microarray, fluorescence 635/667 (AID 1071); details: higher = more signal;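 also: score merges 667 nm spot intensity and signal to noise from triplicate slides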
[5] = biological target: Neurogenic locus notch homolog protein 2 (Homo sapiens) (UniProt Q04721); test: Notch2 binders on small-molecule microarrays, primary screen, biochemical, small-molecule microarray, 635 nm fluorescence, stem cell growth factors (AID 1073); details: Notch2 binding, higher = more signal
[6] = biological target: Pro-neuregulin-1, membrane-bound isoform (Homo sapiens) (UniProt Q02297); test: NRG1 binders on small-molecule microarrays, primary screen, psychiatric disease protein project, biochemical, small-molecule microarray, fluorescence 635/667 (AID 1075); details: NRG1 binding, 635 nm fluorescence, higher = more signal;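 also: score combines 667 nm spot fluorescence with signal to noise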
[7] = system: Neuregulin-1 EGF-like domain; test: binders of neuregulin-1 EGF-like domain, primary screen, biochemical, small-molecule microarray, 635 nm fluorescence (AID 1081); details: small-molecule microarray binding, higher = more signal;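 also: binding of the protein to compounds printed on small-molecule microarray slides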
[8] = FRG1 promoter luciferase signal modulators, primary screen, FRG1 inhibition for FSHD, cell-based, C2C12 myotubes, firefly/Renilla luciferase, luminescence (AID 1084); details: higher = more signal, called active from +8 up or from −8 down
[9] = binders of probe aFST on microarray, primary screen, stem cell growth factor project, biochemical, small-molecule microarray, fluorescence 635/667 (AID 1086); details: higher = more signal;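 also: score merges 667 nm fluorescence with signal-to-noise of each printed compound spot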
[10] = binders of probe aHhip on microarray, primary screen, stem cell growth factor project, biochemical, small-molecule microarray, fluorescence 635/667 (AID 1087); details: higher = more signal;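 also: score merges spot fluorescence at 667nm with spot signal to noise ratio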

Pro-neuregulin-1, membrane-bound isoform (Homo sapiens), sequence (Q02297 whole entry, looked up, the tested form may be a part, canonical isoform): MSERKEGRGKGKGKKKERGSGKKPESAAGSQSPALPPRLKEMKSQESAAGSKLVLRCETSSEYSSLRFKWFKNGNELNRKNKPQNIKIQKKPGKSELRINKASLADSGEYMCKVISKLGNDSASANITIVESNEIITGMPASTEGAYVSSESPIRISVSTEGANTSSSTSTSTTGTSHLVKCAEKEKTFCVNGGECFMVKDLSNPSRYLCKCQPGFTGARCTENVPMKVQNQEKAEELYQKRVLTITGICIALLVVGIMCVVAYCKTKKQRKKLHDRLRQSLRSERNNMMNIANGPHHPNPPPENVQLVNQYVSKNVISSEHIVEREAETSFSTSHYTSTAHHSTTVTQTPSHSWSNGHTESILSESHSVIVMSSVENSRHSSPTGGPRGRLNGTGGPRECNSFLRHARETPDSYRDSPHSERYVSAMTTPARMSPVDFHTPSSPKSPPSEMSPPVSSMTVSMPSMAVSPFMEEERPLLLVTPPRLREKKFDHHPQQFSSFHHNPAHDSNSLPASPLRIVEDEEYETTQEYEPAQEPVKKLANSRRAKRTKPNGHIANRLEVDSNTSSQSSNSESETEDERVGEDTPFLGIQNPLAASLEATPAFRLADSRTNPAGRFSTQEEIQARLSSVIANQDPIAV
Neurogenic locus notch homolog protein 2 (Homo sapiens), sequence (Q04721 whole entry, looked up, canonical isoform): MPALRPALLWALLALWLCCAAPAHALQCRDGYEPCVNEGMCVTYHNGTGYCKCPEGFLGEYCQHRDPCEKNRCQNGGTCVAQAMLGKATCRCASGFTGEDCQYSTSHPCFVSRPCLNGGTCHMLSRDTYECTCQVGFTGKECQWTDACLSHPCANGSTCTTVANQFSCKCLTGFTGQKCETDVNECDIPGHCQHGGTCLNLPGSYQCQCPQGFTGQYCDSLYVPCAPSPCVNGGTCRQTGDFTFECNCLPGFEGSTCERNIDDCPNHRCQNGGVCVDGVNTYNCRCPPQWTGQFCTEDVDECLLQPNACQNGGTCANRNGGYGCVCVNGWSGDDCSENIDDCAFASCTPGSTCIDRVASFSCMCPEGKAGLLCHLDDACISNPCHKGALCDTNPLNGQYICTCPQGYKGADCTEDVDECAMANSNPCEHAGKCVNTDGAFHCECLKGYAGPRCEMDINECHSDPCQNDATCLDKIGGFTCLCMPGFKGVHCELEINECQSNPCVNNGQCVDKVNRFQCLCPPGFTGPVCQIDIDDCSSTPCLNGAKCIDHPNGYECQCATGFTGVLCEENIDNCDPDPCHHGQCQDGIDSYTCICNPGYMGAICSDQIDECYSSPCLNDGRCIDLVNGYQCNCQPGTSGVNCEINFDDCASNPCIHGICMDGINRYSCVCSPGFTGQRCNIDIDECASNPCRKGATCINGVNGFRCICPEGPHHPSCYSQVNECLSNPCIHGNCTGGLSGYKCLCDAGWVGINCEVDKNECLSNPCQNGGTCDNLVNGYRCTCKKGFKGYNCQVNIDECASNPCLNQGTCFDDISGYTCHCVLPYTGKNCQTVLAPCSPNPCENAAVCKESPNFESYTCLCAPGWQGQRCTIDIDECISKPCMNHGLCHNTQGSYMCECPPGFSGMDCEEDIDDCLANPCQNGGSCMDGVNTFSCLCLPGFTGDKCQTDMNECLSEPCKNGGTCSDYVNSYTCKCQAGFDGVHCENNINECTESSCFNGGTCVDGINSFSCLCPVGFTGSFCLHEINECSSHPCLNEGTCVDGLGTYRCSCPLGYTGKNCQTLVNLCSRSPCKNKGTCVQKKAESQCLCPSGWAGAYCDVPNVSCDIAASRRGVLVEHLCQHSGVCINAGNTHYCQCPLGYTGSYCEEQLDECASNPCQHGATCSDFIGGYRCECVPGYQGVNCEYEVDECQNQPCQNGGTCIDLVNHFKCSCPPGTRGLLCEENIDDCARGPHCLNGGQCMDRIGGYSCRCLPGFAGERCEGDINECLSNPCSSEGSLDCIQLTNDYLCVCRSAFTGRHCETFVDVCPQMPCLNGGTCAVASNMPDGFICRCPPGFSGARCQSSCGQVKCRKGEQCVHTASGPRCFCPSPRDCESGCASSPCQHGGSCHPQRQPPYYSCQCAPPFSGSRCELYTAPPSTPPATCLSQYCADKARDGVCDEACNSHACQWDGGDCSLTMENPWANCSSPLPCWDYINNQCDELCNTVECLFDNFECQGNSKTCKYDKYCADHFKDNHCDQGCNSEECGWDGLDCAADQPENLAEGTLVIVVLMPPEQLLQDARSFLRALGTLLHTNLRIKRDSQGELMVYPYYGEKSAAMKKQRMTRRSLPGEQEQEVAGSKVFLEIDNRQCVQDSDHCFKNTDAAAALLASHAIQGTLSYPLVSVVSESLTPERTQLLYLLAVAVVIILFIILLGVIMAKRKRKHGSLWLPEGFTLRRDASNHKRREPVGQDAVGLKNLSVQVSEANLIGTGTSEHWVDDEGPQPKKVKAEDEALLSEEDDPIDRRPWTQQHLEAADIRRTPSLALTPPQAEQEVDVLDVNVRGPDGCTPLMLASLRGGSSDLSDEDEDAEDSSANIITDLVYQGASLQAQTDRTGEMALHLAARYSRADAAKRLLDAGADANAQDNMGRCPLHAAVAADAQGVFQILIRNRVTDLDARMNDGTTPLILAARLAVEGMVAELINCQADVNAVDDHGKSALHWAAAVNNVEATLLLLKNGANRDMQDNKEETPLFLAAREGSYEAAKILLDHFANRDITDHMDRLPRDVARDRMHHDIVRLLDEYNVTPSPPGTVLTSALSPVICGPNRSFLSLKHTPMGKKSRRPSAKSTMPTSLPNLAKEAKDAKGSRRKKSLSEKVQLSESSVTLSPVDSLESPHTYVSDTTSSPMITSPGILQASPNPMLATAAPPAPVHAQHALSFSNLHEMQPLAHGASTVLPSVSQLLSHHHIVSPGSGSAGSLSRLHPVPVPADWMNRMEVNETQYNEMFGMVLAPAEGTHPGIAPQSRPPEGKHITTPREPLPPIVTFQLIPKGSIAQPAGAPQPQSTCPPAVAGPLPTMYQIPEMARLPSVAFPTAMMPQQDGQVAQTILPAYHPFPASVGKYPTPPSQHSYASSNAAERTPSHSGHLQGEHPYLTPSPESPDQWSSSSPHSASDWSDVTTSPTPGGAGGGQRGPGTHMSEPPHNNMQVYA

Compound	composite z-score [1]	composite z-score [2]	composite z-score [3]	composite z-score [4]	composite z-score [5]	composite z-score [6]	composite z-score [7]	z-score [8]	composite z-score [9]	composite z-score [10]
C=CCN1Cc2ccccc2[C@@H]2OC(c3ccc(OCCCO)cc3)=N[C@]2(CC=C)C1=O	1.41	0.629	0.32	0.0911	0.848	0.955	1.06	-0.479 (inactive)	2.47	-0.159
[N-]=[N+]=Nc1ccccc1[C@H]1OC(c2ccc(OCCCO)cc2)=N[C@@]1(Cc1ccccc1)C(=O)NCCN1CCOCC1	0.701	0.584	0.178	1.19	1.65	1.96	1.39	0.0219 (inactive)	1.66	-0.106
CCCN1C(=O)[C@]2(Cc3ccccc31)N=C(c1ccc(OCCCO)cc1)O[C@@H]2c1ccccc1	0.552	0.176	0.0732	-0.139	0.118	1.3	1.23	-1.9 (inactive)	0.311	0.22
O=C1C2C=CC(C(O)C3CC=CCC3)N(Nc3ccccc3)C2C(=O)N1c1ccccc1 (stereo not given)	0.877	-0.129	0.122	0.397	1.61	1.3	1.28	-1.16 (inactive)	1.89	-0.323
CCOC(=O)C[C@H]1[C@H](OC(=O)c2ccc(C(=O)c3ccccc3)cc2)[C@@H](NC(=O)CC(C)C)c2cc(OCCCO)ccc2N1C(=O)c1ccccc1	-0.399	0.275	-0.0266	0.542	1.2	0.807	0.996	-0.16 (inactive)	0.766	0.0129
CN1C2C=C(CCCO)C(C3C(=O)N(C(N)=O)C(=O)C32)C1C1CC1 (stereo not given)	-0.263	0.416	-0.0959	-0.148	-0.536	0.0343	0.949	0.397 (inactive)	-0.57	0.0274
CC(C)N1C(=O)c2ccccc2[C@@H](C(=O)NCCN2CCOCC2)[C@@H]1c1ccc(CO)cc1	0.197	-0.831	-0.22	-1.54	-1.61	1.12	1.28	-0.571 (inactive)	-0.727	-0.284
C#CCN(Cc1ccccc1Br)[C@H](/C=C/c1ccccc1)[C@@H](O)Cc1ccccc1	1.6	-0.145	-0.164	-0.738	-1.09	-0.316	-0.289	-2.05 (inactive)	-0.722	0.0373
C=CCC(OC(C)=O)[C@@H]1[C@@H](N(Cc2ccc(-c3ccccc3)cc2)C(=O)c2ccc(-c3ccccc3)cc2)c2cc(OCCCO)ccc2N1C(=O)c1ccc2ccccc2c1 (stereo not given in full)	0.0946	0.107	-0.128	0.178	-0.443	-0.227	-0.896	0.807 (inactive)	0.352	-0.353
COC(=O)[C@]1(CCS(=O)(=O)c2ccccc2)N=C(c2ccc(OCCCO)cc2)O[C@@H]1c1ccccc1N=[N+]=[N-]	0.48	0.619	0.136	0.898	1.53	1.79	1.37	1.89 (inactive)	1.15	0.0102
COC(=O)[C@@H]1N=C(c2ccc(OCCCO)cc2)O[C@@H]1c1ccccc1	0.497	-0.0336	-0.103	-0.789	-0.997	0.403	0.326	7.16 (inactive)	-0.456	0.176
CCOC(=O)C[C@H]1[C@H](OC(=O)c2cc3ccccc3oc2=O)[C@@H](NC(=O)c2ccc3ccccc3n2)c2cc(OCCCO)ccc2N1C(=O)Cc1ccc(OC)cc1	-0.446	0.522	-0.0107	0.302	0.958	1.03	0.946	0.547 (inactive)	0.24	-0.201
C[C@@H]1NC(=O)[C@@H](Cc2ccccc2)NC(=O)[C@@]23C(=O)N[C@@H](Cc4ccccc4)C2[C@H](C)[C@@]2(C)O[C@H]2C3/C=C/C/C=C\CNC1=O (stereo not given in full)	-0.285	1.13	-0.149	-0.211	-0.787	-0.235	0.305	-0.323 (inactive)	-0.263	-0.249
COc1ccc(CCNC(=O)[C@@H]2c3ccccc3C(=O)N(C3CCCCC3)[C@H]2c2ccc(CO)cc2)cc1	0.0003	1.3	0.104	0.329	0.785	1.05	1.24	-0.335 (inactive)	0.246	-0.0645
CCOc1cc(C(O)C2C=CC3C(=O)NC(=O)C3N2Nc2ccc(Cl)cc2Cl)ccc1O (stereo not given)	0.0596	-0.565	0.042	-0.246	-0.463	-0.226	-0.885	0.59 (inactive)	0.0054	-0.297
CC(C)C[C@@H]1NC(=O)[C@@H]2C[C@H](C(=O)NCCCCCCN)[C@H](c3cccc(OCCO)c3)N2C1=O	0.0713	-0.262	0.107	0.655	0.928	1.98	1.44	1.32 (inactive)	0.819	-0.121
COc1cc(NN2C(C(O)c3ccc(N(C)C)cc3)C=CC3C(=O)N(c4ccccc4)C(=O)C32)cc(OC)c1OC (stereo not given)	0.817	0.0214	0.107	0.396	1.18	0.465	1.13	1.44 (inactive)	0.588	-0.0618
COc1cc2c(cc1O)C(C1CC1)N(C)CC2 (stereo not given)	0.646	-0.616	-0.104	-0.874	-0.531	0.63	-0.197	0.0877 (inactive)	-0.406	-0.0994
[N-]=[N+]=Nc1ccccc1C[C@@]1(C(N)=O)N=C(c2ccc(OCCCO)cc2)O[C@@H]1c1ccccc1N=[N+]=[N-]	0.613	0.338	-0.0751	0.684	1.45	0.467	1.26	0.0144 (inactive)	0.493	0.0722
C=C(C(=O)CC[C@H](OC(=O)c1ccccc1-c1ccccc1C(=O)O)c1cccc(OCCO)c1)C(C)C	-0.337	-0.062	-0.109	0.211	-0.275	0.262	0.0799	-0.0752 (inactive)	-0.224	-0.134
C=CCNC(=O)[C@@H]1[C@H]2C(=O)O[C@H](c3ccccc3)[C@H](c3ccccc3)N2[C@H](c2ccc(O)cc2)[C@@]12C(=O)N(C(=O)OCCOC)c1ccc(C#CC3=CCCCC3)cc12	-0.254	0.467	-0.021	0.512	0.761	1	1.17	0.816 (inactive)	0.668	0.951
COC(=O)c1c(CC[C@@H](CO)NC(=O)N[C@@H](C)Cn2cc(-c3ccccn3)nn2)oc(C(C)=O)c1C(=O)OC	-0.291	0.334	-0.076	0.384	-0.127	1.66	1.29	0.224 (inactive)	-0.205	-0.0237
CCOC(=O)C1=C[C@@H](C(C)C)N(S(=O)(=O)c2ccc(C)cc2)[C@H]1c1ccc(C(F)(F)F)cc1	-0.235	0.231	0.112	1.05	1.67	0.497	1.22	-2.54 (inactive)	1.69	0.0873
COc1cccc(C)c1NC(=O)O[C@H]1[C@H](OC(=O)Nc2ccc3c(c2)OCO3)[C@@H](OC(=O)Nc2ccc3c(c2)OCO3)[C@@H](OC)O[C@@H]1CO	-0.0021	0.893	0.121	1.07	1.65	-0.0548	1.07	6.28 (inactive)	1.17	0.0243
COC(=O)[C@@H]1N=C(c2ccc(OCCCO)cc2)O[C@@H]1C	0.0684	0.331	-0.0627	0.509	0.108	-0.519	0.155	5.05 (inactive)	0.195	0.0139
COc1cc(C(O)C2C=CC3C(=O)N(C)C(=O)C3N2Nc2ccccc2)cc(OC)c1OC (stereo not given)	1.3	0.723	0.341	0.602	1.25	1.83	1.35	-0.818 (inactive)	1.53	0.592
